Screening results (PubChem BioAssay)
This is a sample that favours compounds with a hit; in the whole collection about 27% have one here.
CYP2C19 inh: human CYP2C19 inhibition. P33261. CYP2C19 Supersomes, luciferin-H EGE luminescence, 30 min. inhibition, % at 5 µM. actives 21% (n = 96,000);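 active means CYP2C19 inhibition above a set limit at 5 µM in the primary screen, cut at about 50% in these data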;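 further: plate controls were negative control wells for no effect and 2.5 mM tranylcypromine positive control for full effect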
CYP2C19 act: activators of human cytochrome P450 2C19; P33261; recombinant CYP2C19, luciferin-H EGE luminescence; active compounds read high; 0 = fully inhibited enzyme, 1 = untreated enzyme; activation factor at 5 µM; 96,000 tested, under 10 active;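 active means activation factor of at least 2 at 5 µM in the primary screen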;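 further: 0 = wells with 2.5 mM tranylcypromine and 1 = vehicle-only wells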
sEH act: activators of human soluble epoxide hydrolase. purified human sEH enzymatic activity, activator screen. activation, % at 2 µM. actives 0.04% (n = 91,000); in the data active means activation above about 37%
CYP2C9 act: activators of human CYP2C9; recombinant CYP2C9, luciferin-H conversion, luminescence; active compounds read high; factor 1 = untreated enzyme, 0 = blocked; activation factor at 5 µM; actives 1.4% (n = 96,000);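 active means activation factor of 2 or more for CYP2C9 at a 5 µM dose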;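 further: 0 = sulfaphenazole-blocked wells and 1 = vehicle-only wells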
Target sequence (P11712 whole entry, looked up): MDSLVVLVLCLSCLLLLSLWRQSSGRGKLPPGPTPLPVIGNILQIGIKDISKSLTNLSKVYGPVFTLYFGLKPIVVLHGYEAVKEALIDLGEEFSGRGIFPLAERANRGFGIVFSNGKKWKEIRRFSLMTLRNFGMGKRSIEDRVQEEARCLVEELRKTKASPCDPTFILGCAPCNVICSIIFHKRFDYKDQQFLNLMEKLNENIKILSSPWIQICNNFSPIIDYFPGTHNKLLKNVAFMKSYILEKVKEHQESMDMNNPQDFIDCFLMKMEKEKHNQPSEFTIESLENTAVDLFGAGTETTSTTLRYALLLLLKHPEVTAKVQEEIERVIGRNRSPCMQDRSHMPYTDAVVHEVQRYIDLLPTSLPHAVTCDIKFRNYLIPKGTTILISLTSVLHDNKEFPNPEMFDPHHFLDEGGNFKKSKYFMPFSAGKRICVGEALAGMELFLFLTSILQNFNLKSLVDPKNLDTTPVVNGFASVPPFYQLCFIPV
CYP2C9 inhib: inhibitors of human CYP2C9. P11712. CYP2C9 Supersomes, luciferin-H conversion, luminescence. inhibition, % at 5 µM. actives 20% (n = 96,000);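 active means blocking of liver enzyme CYP2C9 beyond about 50% at 5 µM, limit read from the data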
sEH inhibitor: blocks human soluble epoxide hydrolase activity. P34913. recombinant human sEH enzymatic activity assay. inhibition, % at 2 µM. actives 0.34% (n = 91,000). AID 707; in the data active means inhibition above about 80%
* hit, by the source's call; nt = no result given.

SMILES	CYP2C19 inh	CYP2C19 act	sEH act	CYP2C9 act	CYP2C9 inhib	sEH inhibitor
COc1ccc(NS(=O)(=O)c2ccc(O)c(C(=O)OCC(=O)N3CC(C)OC(C)C3)c2)cc1 (centres undefined)	71*	0.3	-1	0.2	82*	0
COC(=O)CSc1nc2c(c(-c3ccc(C)o3)c1C#N)CCCC2	35	0.6	8	1.7	-66	-7
CC(=O)c1c(COC(=O)c2ccco2)nc2ccccc2[n+]1[O-]	60*	0.4	nt	0.4	63*	nt
Cc1nn(C)cc1CN(C)C(=O)c1sc2cccc(Cl)c2c1Cl	97*	0	nt	2*	-98	nt
CCN(CC)S(=O)(=O)c1ccc(S(=O)(=O)N2CCCC2C(=O)O)cc1 (centres undefined)	-1	1	-18	1	-5	17
CC1CCN(C(=S)c2ccccc2O)CC1	94*	0.1	0	0.7	29	-6
CCCCn1nc(C(=O)O)ccc1=O	8	0.9	-10	0.9	9	9
CCCc1nc2ccccc2c(C(=O)OC2CCOC2=O)c1CC (centres undefined)	53*	0.5	4	0.3	65*	-1
CCC(C)NC(=O)CC1Oc2ccc(Cl)cc2NC1=O (centres undefined)	5	1	4	1.2	-21	-3
COc1cc(/C=N/NC(=O)CSc2cc(C)c(Br)cc2C)ccc1O	5	1	-16	0.2	76*	18
CCOC(=O)C1CCN(S(=O)(=O)Cc2ccc(Cl)cc2)CC1	87*	0.1	1	0.1	93*	0
CC(C)(C)c1cc(NC(=O)COC(=O)C2CC2)n(-c2ccccc2)n1	56*	0.4	5	0.8	23	-2
CCCCN(Cc1ccco1)C(=O)c1cc2c(=O)[nH]c3ccc(C)cc3c2s1	50*	0.5	13	0.3	72*	-16
N#Cc1c[nH]n2c(=O)cc(Cc3ccccc3)nc12	-2	1	-3	0.6	43	3
CCOC(=O)c1sc(-c2ccccc2)cc1NC(=O)CSc1nnnn1C	-2	1	-20	1	-2	20
COc1ccc(S(=O)(=O)N2CCC(C(N)=O)CC2)cc1	nt	nt	0	nt	nt	-1
CC(C)[C@H](NC(=O)OC(C)(C)C)c1nnc(SCc2cccc(F)c2)o1	5	1	3	1	-2	-3
O=C(c1ccco1)N1CCN(c2ncnc3sc4c(c23)CCC4)CC1	72*	0.3	1	0.1	86*	1
CCCNC(=O)NC(=O)CSc1nc2ccccc2n1CC(C)C	88*	0.1	8	0.5	53*	-8
COc1ccc(C2C3=C(CCCC3=O)Nc3c(-c4ccccc4)c(C)nn32)cc1 (centres undefined)	71*	0.3	1	0.6	35	-1
O=C(c1cccc(S(=O)(=O)N2CCCCC2)c1)N1CCN(S(=O)(=O)c2ccc(F)cc2)CC1	35	0.6	0	0.6	41	-2
O=C(Nc1cc2c(cc1Br)OCCO2)c1cccs1	57*	0.4	5	0.8	21	-3
CCN(CC)S(=O)(=O)c1ccc2oc(SCC3CN=C(c4ccc(OC)cc4)S3)nc2c1 (centres undefined)	47	0.5	13	0.2	79*	-9
O=C1OC2CC3CC1CC(O)(C3)C2 (centres undefined)	-16	1.2	13	1.1	-8	-11
CCCCOCCCNC(=O)CN1C(=O)c2ccccc2C1=O	-6	1.1	7	1.1	-9	-5
SMILES	CYP2C19 inh	CYP2C19 act	sEH act	CYP2C9 act	CYP2C9 inhib	sEH inhibitor
O=C(CCCSc1nc2ccccc2s1)NC1=NCCS1	83*	0.2	-3	1.5	-47	4
Cn1cc(-c2nnnn2-c2ccc(Cl)cc2)c(C(F)(F)F)n1	100*	0	nt	0.6	40	nt
Cc1cccc(N2CC(C(=O)Nc3ccc4c(c3)OCO4)CC2=O)c1C (centres undefined)	2	1	8	1	1	-10
Cc1ccc(-n2nnnc2SCCNS(=O)(=O)c2ccccc2)cc1C	75*	0.3	-18	2*	-96	17
O=C(COc1ccc(S(=O)(=O)N2CCCCC2)cc1)N1CCCCCC1	-6	1.1	7	1	2	-9
Cc1cccc(Cn2cc(SCC(=O)Nc3nccs3)c3ccccc32)c1	-14	1.1	3	0.4	60*	0
c1ccc(C2=NC(c3ccccc3)N=C(c3ccccc3)N2)cc1	nt	nt	12	nt	nt	-9
COc1ccc2nc(SCc3nc(N)nc(Nc4ccccc4)n3)[nH]c2c1	81*	0.2	5	0	98*	-4
Cc1cc(S(=O)(=O)Nc2ccccc2C(=O)O)ccc1Cl	37	0.6	4	0.3	74*	-3
CCOC(=O)c1c(C)nc(-c2ccccc2)nc1NC(C)=O	26	0.7	-11	0.7	31	11
Cc1ccc(C(=O)NNC(=S)NC(=O)c2ccc(Cl)cc2)cc1	0	1	-12	0.1	87*	12
Clc1ccc(-c2noc(COc3ccccc3)n2)cc1	27	0.7	nt	1.1	-8	nt
Cc1nc(SCC(=O)c2ccc(Cl)s2)c2oc3ccccc3c2n1	24	0.8	-2	0.8	22	1
CCOc1ccc(NC(=O)CCC(=O)OC)cc1	31	0.7	4	1.7	-70	-3
CC1CCc2nn(CC(=O)Nc3c(F)cc(F)cc3Br)cc2C1 (centres undefined)	43	0.6	10	0.4	62*	-5
Cc1ccc(OCCCn2ccnc2)cc1C	100*	0	17	0	96*	-14
Cc1cc(C)cc(N(CC(=O)NCC2CCCO2)C(=O)CCC(=O)Nc2cc(C)on2)c1 (centres undefined)	8	0.9	11	0.7	26	-12
Cc1ccc(N(C(=O)CCC(=O)Nc2cc(C)on2)C(C(=O)NC2CCCC2)c2cccs2)cc1 (centres undefined)	95*	0.1	18	0.1	89*	-20
COc1ccc(-c2c/c(=N\c3nc(-c4ccccc4)c(C)s3)c3ccccc3o2)cc1O	28	0.7	8	0.1	93*	-8
CCOC(=O)C1CCCN(S(=O)(=O)c2ccc(OC)c3ccccc23)C1 (centres undefined)	98*	0	-8	0.8	21	8
O=C1OCCC1Sc1nnnn1-c1ccccc1 (centres undefined)	88*	0.1	-4	1	-5	8
Cc1ccc(NC(=O)N(Cc2ccc3c(c2)OCO3)Cc2cc3cc4c(cc3[nH]c2=O)OCCO4)cc1	-4	1	2	1	-3	-2
CCOc1ccc(NS(=O)(=O)c2ccc3c(c2)oc(=O)n3C)cc1	7	0.9	-3	0.8	25	4
CC(C)N(C(=O)CSc1nnc(NC(=O)C2CCC2)s1)C(C)C	-10	1.1	7	1.3	-29	-9
